The values below come from PubChem BioAssay AID504832 (National Center for Advancing Translational Sciences (NCATS), 2011).

Among all 310,000 compounds or so, about 18,000 (5.8%) were called active. Entries that show only a call come without a potency. Not shown: some 22% with an inconclusive outcome. Calls come from the whole dose curve; as a rule, active = well fitted inhibition curve with a large enough effect; inconclusive = small, poorly fitted or top-dose-only effect, or another doubt; inactive = no such curve, though single readings can be large or run the other way. The full list was thinned out, with actives kept by preference.
Potency is the fitted concentration of half-maximal effect.

A short description of this test: Primary qHTS for delayed death inhibitors of the malarial parasite plastid, 48 hour incubation. The following applies: P. falciparum luciferase growth in erythrocytes; series mostly up to 28.7 µM. In a few lines:
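First compound was added to culture medium, then infected red cells at 0.1% parasitemia and 2% hematocrit (final). After incubation at 37 C under 5% CO2, luciferase detection reagent was dispensed and light output recorded.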
Background: Quantitative high-throughput screening tests each substance at several concentrations.
Regarding `CN(c1ccc(O)cc1)c1nc(-c2cccnc2)cs1`, the Potency result is “inactive”.
For `COc1ccccc1C(=O)COC(=O)CSCC(=O)Nc1cc(C)on1`, the Potency entry is “inactive”.
To `O=C(CCNS(=O)(=O)c1cccs1)N1CCN(c2ccc(F)cc2)CC1` belongs “inactive”; to `Cc1ccccc1NC(=O)C1CCN(C(=O)NC2CCCCC2)CC1`, “inactive”.
Take `O=C(NCCO)C(=O)NCC(c1ccc2c(c1)OCO2)N1CCN(c2ccc(F)cc2)CC1` (configuration not stated): the Potency result was “inactive”.
To `CC(C)=CCN1CCN(CCCc2ccccc2)CC1CCO` (configuration not stated) belongs “inactive”; to `O=C(CCl)NNc1nc(-c2ccccc2)c2cc(Cl)ccc2n1`, “inactive”; to `COc1ccc(CCNC(=O)CN(C)S(=O)(=O)c2ccc3nc(C)sc3c2)cc1OC`, “inactive”.
The same measure for `CC(CNc1ccc([N+](=O)[O-])c2cccnc12)Nc1c([N+](=O)[O-])cc(C(F)(F)F)cc1[N+](=O)[O-]` (configuration not stated): 10.4 µM (active); for `CC1Sc2ccc(S(=O)(=O)CCC(=O)NCc3ccccc3Cl)cc2NC1=O` (configuration not stated): “inactive”.
The same measure for `Cc1ccc(C(=O)CNc2ccc(F)cc2)cc1`: “inactive”; for `O=C(Nc1ccnc(-c2ccncc2)n1)c1cccs1`: 11.7 µM (active); for `O=C(NCc1ccccc1Cl)C1CCCN1S(=O)(=O)c1ccc(F)cc1` (configuration not stated): “inactive”.
As for `CCOC(=O)c1cc(Sc2ccccc2N)cc(C(=O)OCC)n1`, the Potency is 0.147 µM (active).
To `CCOC(=O)c1cnc(-n2nc(C)cc2C)nc1-n1nc(C)cc1C` belongs “inactive”; to `Cn1c(=O)c2c(ncn2CC(=O)N2CCN(c3ccccc3)CC2)n(C)c1=O`, “inactive”; to `CCCN(CCC)c1nc2c(C)cccn2c(=O)c1/C=C1/SC(=S)N(Cc2ccco2)C1=O`, 1.31 µM (active).
To `CCC1=NN2C(=N)/C(=C/c3cc(C)n(-c4ccccc4)c3C)C(=O)N=C2S1` belongs “inactive”; to `Cn1nc(C(F)(F)F)c(-c2ccc(F)cc2)c1NC(=O)CSCC(=O)O`, “inactive”; to `CC(=O)Nc1ccc(S(=O)(=O)NNC(=O)CCc2ccccc2)cc1`, “inactive”.
To `CC(CN1CCOCC1)OC(=O)c1ccc(Cl)cc1Cl` (configuration not stated) belongs “inactive”.
Take `O=C(NCCN1CCOCC1)c1ccc2c(c1)ncn2C1CCCC1`: the Potency entry is “inactive”.
To `COc1cc(C(C(=O)NC2CCCC2)N(C(=O)c2ccco2)c2ccccc2C(C)=O)cc(OC)c1OC` (configuration not stated) belongs “inactive”; to `CCCCNC(=O)c1onc(CSc2cccc(OC)c2)c1C(=O)O`, “inactive”.
On to `COc1ccc(NC2CCCN(C(=O)c3ccncc3)C2)cc1` (configuration not stated), for which the Potency result was “inactive”.
The same measure for `O=C(c1cn(-c2ccccc2)nc1-c1cccnc1)N1CCN(S(=O)(=O)c2ccccc2F)CC1`: 11.7 µM (active); for `CCC(C)(C)NC(=O)C(c1cccn1C)N(Cc1ccc(C)cc1)C(=O)Cn1nnc2ccccc21` (configuration not stated): “inactive”; for `CCOC(=O)c1sc2nc(CSc3ccccc3)[nH]c(=O)c2c1C`: “inactive”.
The same measure for `CCN(CC(=O)Nc1ccc(NC(C)=O)cc1)C(=O)C1CC(=O)N(Cc2ccc(C)cc2)C1` (configuration not stated): “inactive”.
To `O=C(c1ccc2nc(N3CCOCC3)sc2c1)N1CCN(c2ccc(Cl)cc2)CC1` belongs “inactive”.
As for `CC1CN(C(=S)Nc2ccc(Br)cc2Cl)CC(C)O1` (configuration not stated), the Potency result was “inactive”.
As to `O=C1CC(c2ccccc2)C(=O)N1c1cccc(O)c1` (configuration not stated), the Potency entry was “inactive”.
The same measure for `Cc1cc(C(=O)N2CCN(c3ccccn3)CC2)c(C)o1`: “inactive”; for `Cn1nc(C(F)(F)F)c(C(=O)Nc2cccc(C(F)(F)F)c2)c1SCc1ccc(Cl)cc1`: 1.85 µM (active); for `CC1CCCN(C(=O)CN2C(=O)c3ccccc3S2(=O)=O)C1` (configuration not stated): “inactive”.
The same measure for `COc1ccc(Cc2nc3ccc(C(=O)NCC4CCOCC4)cc3o2)cc1OC`: “inactive”.
The same measure for `COC(=O)c1ccc2c(C(C)(C)O)c(C(C)(C)O)[nH]c2c1`: “inactive”.
As for `CCCn1nc(NS(=O)(=O)c2ccccc2)c2cc3cc(C)ccc3nc21`, the Potency result is “inactive”.
To `O=C(NCCCn1ccnc1)c1ccccc1F` belongs “inactive”; to `CC(=O)C1=C(C)NC(C)=C(C(C)=O)C1c1cn(-c2ccccc2)nc1-c1cccs1`, 14.7 µM (active).
As to `N=c1c2c(-c3ccccc3)c(-c3ccccc3)n(Cc3ccccc3)c2ncn1CCCO`, the Potency is 2.33 µM (active).
To `O=C(NC1(C(F)(F)F)NC(=O)N(C2CCCCC2)C1=O)c1ccco1` (configuration not stated) belongs “inactive”; to `C/C(=N\N(C)C)c1ccc(OCCOc2ccc([N+](=O)[O-])cc2)cc1`, “inactive”; to `Cc1nc(Cl)c2oc3ccccc3c2n1`, “inactive”.
The same measure for `COc1ccccc1-n1nnnc1SCC(=O)NC(=O)Cc1ccccc1`: “inactive”; for `Cc1nc2ccccn2c(=O)c1NC(=O)c1cccs1`: “inactive”.
With `O=C(Cc1ccccc1Cl)N1CCN(c2ccccn2)CC1`, the Potency result was “inactive”.
To `O=C(NCCCn1ccnc1)Nc1ccc(Cl)cc1Cl` belongs “inactive”; to `CCOC(=O)N1CCC(c2cc(=O)n(-c3ccccc3)[nH]2)CC1`, 9.28 µM (active).
The same measure for `O=C(Nc1ccccc1C(=O)NCC1CCCO1)c1ccccc1F` (configuration not stated): “inactive”.
For the molecule `Cc1ccc(S(=O)(=O)Nc2ccc3ncccc3c2)cc1`, the Potency result is “inactive”.
The same measure for `COc1ccc(CC(NC(C)=O)C(=O)NC2CCN(C(=O)c3ccc(Cl)cc3)CC2)cc1` (configuration not stated): “inactive”; for `Cc1ccc(N(C(=O)Cc2cccs2)C(C(=O)NCC2CCCO2)c2ccncc2)cc1` (configuration not stated): “inactive”.
To `COCCn1c(C)cc(C(=O)CSc2nnc(C3CC3)n2C2CC2)c1C` belongs “inactive”; to `Cn1c(CC(=O)Nc2ccc(F)cc2)nnc1SCC(=O)NC1CCCCC1`, “inactive”; to `CCCC1=Nc2cc(C(=O)NCc3ccco3)ccc2Sc2ccccc21`, 4.65 µM (active).
To `COc1cccc(CNC(=O)COc2cc(O)c3c(c2)OC(C)(C)CC3=O)c1` belongs “inactive”; to `Cc1ccc(C(C)C)c(OCCSc2nc3ccccc3n2CC(=O)O)c1`, “inactive”; to `CC(C)NC(=O)C(c1ccc(F)cc1)N(C(=O)CCC(=O)Nc1ccccn1)c1ccccc1F` (configuration not stated), “inactive”.
For `C=CCOc1ccccc1NC(=O)CN1C(=O)CNC1=O`, the Potency entry is “inactive”.
To `COc1ccc(Cc2nnc(NC(=O)c3ccc(OC)cc3OC)s2)cc1` belongs 1.65 µM (active); to `CCOc1ccc(C(=O)Nc2cc(Cl)ccc2-n2cncn2)cc1OC`, “inactive”.
To `COc1ccccc1OCC(=O)Nc1ccccc1C(=O)NC1CC1` belongs “inactive”.
On to `NC(=O)NC(CC(=O)NNC(=O)c1ccccn1)c1ccc(Cl)cc1` (configuration not stated), for which the Potency entry is “inactive”.
Regarding `O=C(N/N=C/c1ccoc1)c1ccc(Cl)cc1Cl`, the Potency entry is “inactive”.
For `COc1cccc(NC(=O)C2c3cc(OC)c(OC)cc3C(=O)N(C)C2c2cccnc2)c1` (configuration not stated), the Potency is 8.28 µM (active).
`Cc1nc(C)c(-c2nnc(-c3cccc(S(=O)(=O)N(C)C)c3)o2)cc1C(=O)NN`: the Potency result was “inactive”.
To `CSc1ccc(-c2c(C#N)c(N)nc3c2c(C)nn3-c2ccccc2)cc1` belongs 1.47 µM (active); to `O=S(=O)(NC1CCCCC1N1CCC(O)CC1)c1ccc(Cl)cc1` (configuration not stated), “inactive”.
The same measure for `COc1ccccc1OCC(=O)OCc1cc(-c2ccco2)on1`: “inactive”.
To `CC(C)(C)Nc1nc(-c2ccccn2)nc2ccccc12` belongs 2.94 µM (active); to `COc1ccc(C)cc1N(CC(=O)N1CCCC1)S(=O)(=O)c1ccccc1`, “inactive”.
For the molecule `O=C(OCC1OC(Oc2ccc(O)cc2)C(O)C(O)C1O)c1ccccc1` (configuration not stated), the Potency result was “inactive”.
`COc1ccc(NC(=O)CCCC(=O)c2ccccc2)cc1`: the Potency entry is “inactive”.
The same measure for `CCCn1nc(NC(=O)C(C)C)c2cc3cc(OC)ccc3nc21`: 11.7 µM (active); for `COc1ccc(-c2cc(C(=O)NCCCN3CCOCC3)no2)cc1`: “inactive”.
In the case of `Cc1cc(C)c(C#N)c(SCc2ccc3c(c2)OCO3)n1`, the Potency result was “inactive”.
The same measure for `Nc1nonc1-n1nnc(C(=O)N/N=C/c2ccc(Cl)cc2)c1-c1ccc2c(c1)OCO2`: 0.329 µM (active); for `Cc1cc(NC(=O)COc2ccccc2C#N)no1`: “inactive”; for `O=C(C1CCCN(S(=O)(=O)c2ccccc2)C1)N1CCN(c2ccc(F)cc2)CC1` (configuration not stated): 13.1 µM (active).
The same measure for `COc1cccc(C(=O)OCC(=O)c2[nH]c(C)c(C(C)=O)c2C)c1`: “inactive”.
As to `COc1ccccc1S(=O)(=O)c1c(C)cc(C)[nH]c1=O`, the Potency entry was “inactive”.
The same measure for `Brc1ccc(CN2CC[C@H]3C=CCc4cccc(c43)C2)cc1`: 3.29 µM (active); for `CCOC(=O)c1nnn2c1nc(N1CCN(c3ccccc3)CC1)c1ccccc12`: 5.22 µM (active).
The same measure for `O=C(Nc1ccc(O)cc1)c1ccc(NC(=O)c2ccco2)cc1`: “inactive”; for `Cc1cc(C)cc(NC(=O)NCc2ccccn2)c1`: “inactive”; for `O=c1c2ccccc2nc(CSc2nnnn2-c2ccccc2)n1-c1ccccc1`: “inactive”.
The same measure for `Cc1n[nH]c(=O)c2c(NC(=O)CSc3ccccc3F)oc(C)c12`: “inactive”; for `CC(=O)c1c(C)oc2ccc(NS(=O)(=O)c3ccccc3)cc12`: “inactive”; for `CCc1ccccc1NC(=O)CCOc1ccccc1`: “inactive”.
Take `O=C(COC(=O)C1CC2CCCC(C1)C2=O)NC(=O)c1ccccc1` (configuration not stated): the Potency result is “inactive”.
The same measure for `COc1ccc(C(=O)OCC(=O)N2CC(=O)Nc3ccccc32)cc1Br`: “inactive”; for `Cc1nc(S(=O)(=O)c2ccc(Br)cc2)nc2c1CCC2`: “inactive”.
The same measure for `O=C(NCC1CCCO1)c1cc2c([nH]c3ccccc32)c(-c2ccc(F)cc2)n1` (configuration not stated): 9.28 µM (active).
To `O=C(CNCc1cccs1)Nc1cc(S(=O)(=O)N2CCCC2)ccc1Cl` belongs “inactive”; to `NC(=O)C1CCCN(CC(=O)N2CCN(c3ccccc3)CC2)C1` (configuration not stated), “inactive”.
Turning to `O=C(CCCCCn1c(=O)[nH]c2ccccc2c1=O)NCCc1c[nH]c2ccccc12`, the Potency is 8.28 µM (active).
The same measure for `CCSc1nnc(NC(=O)Cc2ccccc2OC)s1`: “inactive”; for `COc1cc(NC(=O)c2cccnc2SC)cc(OC)c1`: “inactive”; for `CCOC(=O)C1=C(c2ccc(OC)cc2)C(=O)c2ccccc2C1=O`: 2.94 µM (active).
To `CC(Sc1nnc(-c2ccccc2F)n1C1CC1)C(N)=O` (configuration not stated) belongs “inactive”; to `Cc1occc(=O)c1OCc1ccc(F)cc1`, “inactive”; to `Clc1nc(NC2CCCC2)nc(N2CCOCC2)n1`, “inactive”.
To `Cc1ccc(NC(=O)Cc2nnc(SCC(=O)Nc3nncs3)n2C)cc1` belongs “inactive”; to `CCc1noc(C)c1C(=O)N1CCN(S(=O)(=O)c2cccc(C(F)(F)F)c2)CC1`, “inactive”.
On to `Cc1onc(C(=O)NN)c1C(=O)N1CCN(C(c2ccccc2)c2ccccc2)CC1`, for which the Potency was 5.86 µM (active).
Regarding `Cc1c(C(=O)N2CCCC2)c(S(=O)(=O)NCC(C)c2ccccc2)c(C)n1C` (configuration not stated), the Potency result was “inactive”.
